{"source": "PubChem BioAssay AID720532", "about": "(National Center for Advancing Translational Sciences (NCATS), 2013)", "note": "Values joined by “and” are separate entries in the source; they are usually repeats but may differ in a detail not shown here. Equal values may be shown once. Out of some 18,000 compounds screened, about 1,200 (6.7%) were called active. Where a call stands in place of a potency, no number is given. Not shown: some 16% with an inconclusive outcome. Only a selection was taken, and actives are over-represented in it overall. Unmarked numbers belong to inactive results. Calls come from the whole dose curve; tested in HEK293 cells. Bridge positions count the residues as written; N and C are the ends. Peptide text beside a SMILES is read from it. Potency is the fitted concentration of half-maximal effect.", "data": [{"test": "qHTS for Inhibitors of binding or entry into cells for Marburg Virus", "conditions": "Marburg virus pseudotype entry/binding inhibition, cell-based; series mostly up to 49.2 µM", "values": [{"smiles": "CC(C)=CCCC(C)=CCN1C(=O)[C@]2(O[C@H](C)CC3=CCCC32)c2c(Br)cccc21", "note": "(stereo not given in full)", "activity change, negative = inhibition": "10.2% [at 8.59 µM]"}, {"smiles": "C[C@@H](O)[C@@H]1NC(=O)[C@H](CCCCN)NC(=O)[C@H](Cc2c[nH]c3ccccc23)NC(=O)[C@H](Cc2ccccc2)NC(=O)[C@H](Cc2ccccc2)NC(=O)[C@H](CC(N)=O)NC(=O)[C@H](CCCCN)NC(=O)[C@@H](NC(=O)[C@@H]2CCCN2)CSSC[C@@H](C(=O)N[C@@H](CCCCN)C(=O)O)NC(=O)[C@H](CO)NC(=O)[C@H](CO)NC(=O)[C@H](Cc2ccccc2)NC1=O", "note": "(H-PCKNFFWKTFSSCK-OH; disulfide 2-13)", "activity change, negative = inhibition": "inactive"}, {"smiles": "C[C@H](CCC(=O)NCC(=O)O)[C@H]1CC[C@H]2[C@H]3[C@@H](C[C@@H](O)[C@]12C)[C@]1(C)CC[C@H](O)C[C@@H]1C[C@@H]3O", "activity change, negative = inhibition": "inactive"}, {"smiles": "COc1ccc(-c2nc3c(c4c2C[C@H](c2ccccc2)OC4)CN(C(=O)C2CC2)CC3)c(C)c1", "activity change, negative = inhibition": "-29.5% [at 8.59 µM] and -8.72% [at 8.59 µM]"}, {"smiles": "COC(=O)CC1c2ccccc2C(Cc2ccc(OC)cc2)=C(C)N1C(=O)OC", "note": "(stereo not given)", "activity change, negative = inhibition": "0.314% [at 8.59 µM] and -19% [at 8.59 µM]"}, {"smiles": "CC1(OC(=O)c2ccc(Cl)nc2)C(=O)Cc2cc(-c3ccsc3)ncc2C1=O", "note": "(stereo not given)", "activity change, negative = inhibition": "-19.4% [at 8.59 µM]"}, {"smiles": "C=C[C@](C)(O)CCC1C(=C)CCC2[C@@](C)(CO)CCC[C@@]12C", "note": "(stereo not given in full)", "activity change, negative = inhibition": "inactive"}, {"smiles": "C/C=C/C1=C(C(=O)O)N2C(=O)[C@@H](NC(=O)[C@H](N)c3ccc(O)cc3)[C@H]2SC1", "activity change, negative = inhibition": "inactive"}, {"smiles": "CC(C)(O)CCC(O)[C@@](C)(O)C1CC[C@]2(O)C3=CC(=O)C4CC(O)C(O)C[C@]4(C)C3CC[C@]12C", "note": "(stereo not given in full)", "activity change, negative = inhibition": "inactive"}, {"smiles": "O=C(O)CCCc1ccccc1", "activity change, negative = inhibition": "inactive"}, {"smiles": "COC(=O)C(C(=O)OC)C1c2ccccc2C=C(C2CC2)N1C(=O)OC", "note": "(stereo not given)", "activity change, negative = inhibition": "inactive"}, {"smiles": "COc1ccc(-c2nc(-c3ccccc3)oc2Nc2ccc3ccccc3c2)cc1", "activity change, negative = inhibition": "inactive"}, {"smiles": "COC(=O)C1=C(C(=O)OC)[C@@H]2N(C)c3ccccc3[C@@]23C[C@@H](C(=O)OC)N(C(=O)c2ccco2)C3=N1", "activity change, negative = inhibition": "74% [at 8.59 µM]"}, {"smiles": "CC1(OC(=O)C2CCCC2)C(=O)C=C2C=C(c3ccc(C#N)cc3)OC=C2C1=O", "note": "(stereo not given)", "activity change, negative = inhibition": "inactive"}, {"smiles": "COC1CC(OC2CC[C@@]3(C=O)C4CC[C@]5(C)C(C6=CC(=O)OC6)CC[C@@]5(O)C4CC[C@]3(O)C2)OC(C)C1O", "note": "(stereo not given in full)", "Potency": "0.251 µM (active)"}]}]}
